Test results from PubChem BioAssay.
Potency and affinity values are given separately. Calls of active or inactive are those of the source. Entries that show only a call come without a potency. How the calls were made is not given here.

test: A2780 ovarian cancer cell cytotoxicity, dose response, cytotoxicity control, plate reader, dry powder samples (AID 743046); settings: series mostly up to 35 µM

| SMILES | outcome |
| --- | --- |
| C[C@H](CO)N1C[C@H](C)[C@@H](CN(C)Cc2ccc(Cl)c(Cl)c2)Oc2ccc(NC(=O)Nc3ccc(C(F)(F)F)cc3)cc2CC1=O | inactive |
| O=C(C[C@@H]1CC[C@@H]2[C@H](COC[C@H](O)CN2Cc2ccc3c(c2)OCO3)O1)Nc1ccc(-c2ccccc2)cc1 | inactive |
| COc1cccc(-c2ccc([C@H]3[C@@H](CO)N(C(=O)c4ccccn4)[C@H]3C#N)cc2)c1 | inactive |
| COc1ccc(NC(=O)N2CCCCN3[C@H](CO)[C@H](c4ccc(C#Cc5ccccc5)cc4)[C@H]3C2)cc1 | inactive |
| C[C@H]1CCCCO[C@H](CN(C)C(=O)Nc2ccc(C(F)(F)F)cc2)[C@@H](C)CN([C@@H](C)CO)C(=O)c2cc(NS(=O)(=O)c3ccccc3)ccc2O1 | inactive |
| C[C@@H]1CN([C@@H](C)CO)C(=O)c2cc(NC(=O)Cc3ccccc3)ccc2O[C@@H](C)CCCCO[C@@H]1CN(C)Cc1ccc(C(F)(F)F)cc1 | inactive |
| C[C@@H]1CN([C@@H](C)CO)C(=O)Cc2cc(NC(=O)C3CCCCC3)ccc2O[C@H]1CN(C)Cc1ccc(Cl)c(Cl)c1 | inactive |
| C[C@@H]1CN([C@H](C)CO)C(=O)c2cc(NS(=O)(=O)c3ccccc3)ccc2O[C@@H](C)CCCCO[C@@H]1CN(C)Cc1ccc(Cl)c(Cl)c1 | inactive |
| Cc1cccc(S(=O)(=O)N2CC[C@@H]3[C@H](CO)N(C)c4ccc(C#Cc5ccc(F)cc5)cc4[C@@H]32)c1 | inactive |
| O=C(C[C@H]1CC[C@@H]2[C@H](COC[C@H](O)CN2S(=O)(=O)c2cccc(F)c2)O1)Nc1ccc(-c2ccccc2)cc1 | inactive |
| C[C@H]1CCCCO[C@H](CN(C)C(=O)Nc2cccc3ccccc23)[C@@H](C)CN([C@@H](C)CO)C(=O)c2cc(NS(=O)(=O)c3ccc(F)cc3)ccc2O1 | inactive |
| C[C@H]1CN([C@@H](C)CO)C(=O)c2c(c3ccccc3n2C)-c2ccccc2CO[C@@H]1CN(C)Cc1cccc(C(F)(F)F)c1 | inactive |
| CN(C[C@H]1N[C@@H](CO)[C@@H]1c1ccc(-c2cccc(F)c2)cc1)S(C)(=O)=O | inactive |
| C[C@@H]1CN([C@@H](C)CO)C(=O)Cc2cc(NS(=O)(=O)c3ccc(Cl)cc3)ccc2O[C@H]1CN(C)Cc1ccc(Cl)c(Cl)c1 | inactive |
| Cc1ccccc1-c1ccc([C@@H]2[C@@H](CO)N3CCCCN(C(=O)NC4CCCC4)C[C@H]23)cc1 | inactive |
| C[C@@H]1CCCCO[C@@H](CN(C)Cc2ccc(Cl)c(Cl)c2)[C@H](C)CN([C@H](C)CO)C(=O)c2cc(NS(=O)(=O)c3ccc(Cl)cc3)ccc2O1 | inactive |

| SMILES | outcome |
| --- | --- |
| C[C@@H]1CCCCO[C@@H](CN(C)C(=O)Nc2ccc(F)cc2)[C@H](C)CN([C@H](C)CO)C(=O)c2cc(NS(=O)(=O)c3ccc(Cl)cc3)ccc2O1 | inactive |
| C[C@@H]1CCCCO[C@@H](CN(C)Cc2ccc(C(F)(F)F)cc2)[C@H](C)CN([C@@H](C)CO)C(=O)c2cc(NS(=O)(=O)c3ccc(F)cc3)ccc2O1 | inactive |
| C[C@@H]1CN([C@@H](C)CO)C(=O)c2cc(NC(=O)Cc3ccccc3)ccc2O[C@@H](C)CCCCO[C@H]1CN(C)Cc1ccc(C(F)(F)F)cc1 | inactive |
| N#C[C@@H]1[C@@H](c2ccc(-c3ccccc3F)cc2)[C@@H](CO)N1C(=O)C1CCC1 | inactive |
| C[C@H](CO)N1C[C@H](C)[C@@H](CN(C)Cc2ccc(Oc3ccccc3)cc2)Oc2ccc(NS(=O)(=O)c3ccc(F)cc3)cc2CC1=O | inactive |
| O=C(C[C@@H]1CC[C@@H]2[C@H](COC[C@H](O)CN2S(=O)(=O)c2ccccc2Cl)O1)N1CCC(Cc2ccccc2)CC1 | inactive |
| C[C@H](CO)N1C[C@H](C)[C@H](CN(C)Cc2ccc(Cl)c(Cl)c2)OCCCC[C@H](C)Oc2ccc(NC(=O)Nc3ccc(C(F)(F)F)cc3)cc2C1=O | inactive |
| C[C@H]1CCCCO[C@H](CN(C)C(=O)NC2CCCCC2)[C@@H](C)CN([C@@H](C)CO)C(=O)c2cc(NC(=O)Nc3ccc(C(F)(F)F)cc3)ccc2O1 | inactive |
| C[C@@H]1CCCCO[C@H](CN(C)S(=O)(=O)c2cccs2)[C@@H](C)CN([C@@H](C)CO)C(=O)c2cc(NC(=O)Nc3ccc(C(F)(F)F)cc3)ccc2O1 | inactive |
| C[C@H](O)C#Cc1cnc2c(c1)C(=O)N([C@H](C)CO)C[C@@H](C)[C@@H](CN(C)Cc1ccc(-c3ccccc3)cc1)O2 | inactive |
| Cc1ccc(S(=O)(=O)N2CC[C@@H]3[C@H](CO)N(C)c4ccc(-c5ccc(C#N)cc5)cc4[C@@H]32)cc1 | inactive |
| O=C(C[C@H]1CC[C@H]2[C@@H](COC[C@@H](O)CN2Cc2ccc3c(c2)OCO3)O1)Nc1ccc(-c2ccccc2)cc1 | inactive |
| COc1ccc(CN(C)C[C@H]2OCCCC[C@H](C)Oc3ccc(NC(=O)Nc4ccc(C(F)(F)F)cc4)cc3C(=O)N([C@@H](C)CO)C[C@@H]2C)cc1 | inactive |
| C[C@@H]1CN([C@@H](C)CO)C(=O)c2cc(NC(=O)Nc3ccc(C(F)(F)F)cc3)ccc2O[C@@H](C)CCCCO[C@@H]1CN(C)Cc1ccncc1 | inactive |
| C[C@@H]1CCCCO[C@@H](CN(C)Cc2ccc(C(F)(F)F)cc2)[C@H](C)CN([C@H](C)CO)C(=O)c2cc(NS(=O)(=O)c3ccccc3)ccc2O1 | inactive |
| N#C[C@@H]1[C@@H](c2ccc(-c3cccc(F)c3)cc2)[C@H](CO)N1C(=O)NC1CCCC1 | inactive |
